# Source: PubChem BioAssay AID493170 (National Center for Advancing Translational Sciences (NCATS), 2011)
# Inconclusive results are not listed. Calls of active or inactive are those of the source. Calls follow the shape of the dose curve; as a rule, active = well fitted inhibition curve with a large enough effect; inconclusive = small, poorly fitted or top-dose-only effect, or effect the other way; inactive = flat fitted curve, though single readings scatter.
# Molecular target: Ubiquitin carboxyl-terminal hydrolase 2 (Homo sapiens) (UniProt O75604)
# Assay: Ub-rhodamine 110 based assay for inhibitors Ubiquitin-specific Protease USP2a; also: nearly all actives have a fitted effect of over 50% in size
# Details: USP2a Ub-rhodamine110 cleavage, fluorescence; series mostly up to 38.3 µM; activity change, negative = inhibition: at the top concentration
# In short: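 5 nM USP2a preincubated with compounds for 30 min at RT in 20 mM Tris-HCl pH 8.0, 2 mM CaCl2, 2 mM beta-mercaptoethanol, 0.05% CHAPS. Cleavage of 150 nM Ub-rhodamine 110 read kinetically (Ex 485/Em 531) for 7 min.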
# % is scaled to controls: 0 for no effect and ±100 for the full control effect; potency is read from the fitted curve at half-maximal effect.
# Sequence of Ubiquitin carboxyl-terminal hydrolase 2 (Homo sapiens) (O75604 whole entry, looked up): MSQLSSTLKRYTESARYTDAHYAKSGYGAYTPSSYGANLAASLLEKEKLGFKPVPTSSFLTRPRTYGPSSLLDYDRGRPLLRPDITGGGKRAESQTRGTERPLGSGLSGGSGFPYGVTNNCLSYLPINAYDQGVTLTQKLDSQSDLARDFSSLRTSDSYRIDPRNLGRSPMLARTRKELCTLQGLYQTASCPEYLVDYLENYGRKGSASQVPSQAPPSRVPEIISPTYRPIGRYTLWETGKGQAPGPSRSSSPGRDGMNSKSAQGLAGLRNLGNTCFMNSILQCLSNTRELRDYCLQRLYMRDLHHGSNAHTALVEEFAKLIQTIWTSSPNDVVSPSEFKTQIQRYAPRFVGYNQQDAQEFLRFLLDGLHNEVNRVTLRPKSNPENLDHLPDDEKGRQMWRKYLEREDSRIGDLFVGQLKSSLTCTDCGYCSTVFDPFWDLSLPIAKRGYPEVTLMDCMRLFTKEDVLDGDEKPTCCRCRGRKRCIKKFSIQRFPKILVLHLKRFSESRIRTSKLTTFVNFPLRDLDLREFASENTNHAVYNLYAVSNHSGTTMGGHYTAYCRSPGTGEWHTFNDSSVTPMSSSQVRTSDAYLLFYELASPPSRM
SMILES,"activity change, negative = inhibition",Potency
Cn1c2ccccc2c2nnc(SC3CCOC3=O)nc21 (centres undefined),1.37% (inactive),
O=C1NCC(CN(c2ccccc2)c2ccccc2)O1 (centres undefined),-0.749% (inactive),
CCn1cc(C(=O)N2CCOCC2)c(=O)c2cc(S(=O)(=O)N(C)C)ccc21,3.51% (inactive),
Cc1onc(-c2ccccc2)c1C(=O)N1CCN(C)CC1,-5.26% (inactive),
O=C(COC(=O)c1cccc(S(=O)(=O)N2CCc3ccccc32)c1)NC1CCS(=O)(=O)C1 (centres undefined),0.352% (inactive),
C#CCOCCOCCOCCNc1nc(N2CCN(C(=O)CCCCCCCCCCNC(=O)Cn3cc(CCCCCN)nn3)CC2)nc(N2CCN(C(=O)CCCCCCCCCCNC(=O)[C@H](CO)n3cc(CCCCCN)nn3)CC2)n1,-12.4% (inactive),
N=C1/C(=C\c2ccc(-c3cccc(Cl)c3)o2)C(=O)N=C2SC=C(c3ccccc3)N12,,11.2 µM (active)
COC(=O)C1Sc2[nH]c(=O)sc2C(c2ccc(Cl)cc2)C1C(=O)OC (centres undefined),-5.69% (inactive),
Nc1c(C(=O)Nc2ccc3c(c2)OCCO3)nnn1CCc1ccccc1,2.3% (inactive),
Cc1ccc(C2=NC(=O)/C(=C/c3cc(O)c(O)c(Br)c3)S2)cc1,,1.58 µM (active)
Cc1ccc(-c2c(C#N)c(N)nc3c2CCCCC3)o1,-15.5% (inactive),
O=C(NCC(c1cccnc1)N1CCN(c2ccc(F)cc2)CC1)OCc1ccccc1 (centres undefined),-5.52% (inactive),
CC(=O)Nc1ccc(Nc2cc(C)nc(Nc3ccc(NC(C)=O)cc3)n2)cc1,-6.62% (inactive),
O=C(COC(=O)/C=C/c1ccc(Cl)cc1)NC1CC1,2% (inactive),
CCC(CO)Nc1nc(CN2CCCCC2)nc2scc(-c3ccccc3)c12 (centres undefined),-3.55% (inactive),
CCC(C(=O)NCc1ccccc1OC)n1nc(C)n2c(cc3occc32)c1=O (centres undefined),-4.2% (inactive),
Cc1cccc(Nc2nc(NCc3ccco3)c3ccccc3n2)c1,-11.2% (inactive),
CN(c1cccc(NC(=O)Nc2cccc(Cl)c2)c1)S(C)(=O)=O,-7.59% (inactive),
Cc1ccc(OCC(=O)Nc2ccc(N3CCCC3)cc2)cc1C,,10 µM (active)
Cc1cccc(C)c1-n1cccc1/C=C1\SC(=S)N(c2cccc(C(=O)O)c2)C1=O,,7.94 µM (active)

SMILES,"activity change, negative = inhibition",Potency
O=C(N/N=C/c1ccc(-c2ccc(Cl)c(C(=O)O)c2)o1)c1cc2c(ccc3ccccc32)o1,,10 µM (active)
COc1ccc(C(=O)C[N+]2(C)CCOCC2)cc1,-0.2% (inactive),
O=C(CSCc1cnn(-c2ccccc2)c1-n1cccc1)NCC1CCCO1 (centres undefined),0.658% (inactive),
Nc1cc(N)nc(SCC(=O)N2CCCCC2)n1,-5.91% (inactive),
COc1cccc(N2C(=O)C3CCCN3C2c2ccc(N(C)C)cc2)c1 (centres undefined),-6.94% (inactive),
O=C(N/N=C/c1ccc(-c2ccc(S(=O)(=O)Nc3ncccn3)cc2)o1)c1cc2ccccc2cc1O,,4.47 µM (active)
Cc1ccc(CSC2=Nc3ccccc3C3=NC(CC(=O)NCc4ccco4)C(=O)N23)cc1 (centres undefined),,8.91 µM (active)
Cc1ccc(C(=O)N(c2c(C)n(C)n(-c3ccccc3)c2=O)C(C)C)cc1,12.9% (inactive),
CC(C)(C)[C@H]1COC(=O)[C@@H](Cc2ccc(F)cc2)C/C=C\C[C@@H](CC(=O)N[C@@H](CO)Cc2ccccc2)C(=O)N1,0.71% (inactive),
COc1cc(C)c(S(=O)(=O)NCc2ccc3c(c2)OCO3)cc1C,-4.79% (inactive),
O=C(CN1CCC(O)CC1)N1c2ccccc2C=Cc2ccccc21,-2.98% (inactive),
Nc1nc(NCCO)nc(NCC2CCCO2)c1[N+](=O)[O-] (centres undefined),-7.49% (inactive),
COc1ccccc1N1CCN(c2cc(C)nc3nc(C)nn23)CC1,-3.98% (inactive),
O=C(N/N=C/c1ccc(F)cc1)c1cc(-c2ccco2)nc2ccccc12,,2 µM (active)
CN1CCN(CCC(=O)N/N=C/c2cc([N+](=O)[O-])ccc2O)CC1,-4.22% (inactive),
CC(=O)NS(=O)(=O)c1ccc(NC(=O)c2cc(-c3ccc(C)c(C)c3)nc3ccccc23)cc1,,11.2 µM (active)
Cc1ccc(C(=O)O/N=C/c2c(C(F)(F)F)nn(C)c2Sc2ccc(Cl)cc2)cc1,6.42% (inactive),
CC(C)(C)CC(C)(C)c1ccc(OCCOCC[N+](C)(C)Cc2ccccc2)cc1,2.74% (inactive),
O=C(NCCC1=CCCCC1)C1CCCN(S(=O)(=O)c2cnc[nH]2)C1 (centres undefined),-14.8% (inactive),
